According to PubChem BioAssay AID431 (Sanford-Burnham Center for Chemical Genomics, 2006):
Screen size: about 63,000 compounds; about 1,100 (1.7%) were called active.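 How the source made its calls: active means compounds whose percent cytotoxicity in the single-dose primary screen, scaled between solvent and toxic-drug controls, exceeds 50; inactive means the rest.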 The entries come from a sample that favours actives as a whole. Measured potencies and affinities stand elsewhere.

Experiment: cytotoxicity in KRAS-transformed pancreatic duct cells, primary screen, cell-based, fluorescence, HTS (AID 431);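 further: 0% = DMSO solvent wells and 100% = doxorubicin-treated wells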
Conditions: HPDE-C7K KRASV12 cells, Alamar Blue viability, 48 h; at 10 µM; stronger effect = higher value

Structure (SMILES) | cytotoxicity
Cc1ccc(C(=O)Nc2nc3ccccc3n2CCN2CCCC2)cc1 | -3.5% (inactive)
O=C(C1CCN(S(=O)(=O)Cc2ccccc2)CC1)N1CCN(c2ncccn2)CC1 | 11.4% (inactive)
COc1ccc(Nc2nc(N3CCCC3)c3ccccc3n2)cc1 | 22.5% (inactive)
COC(=O)C1(CCSC)NC(c2ccccc2OC)C2C(=O)N(C)C(=O)C21 (stereo unspecified) | 8% (inactive)
O=C(NCc1ccco1)c1sc(=S)n2c1[nH]c(=O)c1ccccc12 | 81.4% (active)
CCSc1nnc(NC(=O)C(Cc2ccccc2)n2cccc2)s1 (stereo unspecified) | -0.8% (inactive)
Cc1ccc(C)c(Cn2c(=O)n(CCCC(=O)NCc3ccco3)c(=O)c3ccccc32)c1 | 56.3% (active)
CCC1CCCCN1CCNC(=O)C1CCN(S(=O)(=O)c2c(C)noc2C)CC1 (stereo unspecified) | -6.9% (inactive)
Cc1cnc(NC(=O)COc2ccccc2)s1 | 1.6% (inactive)
COCCSc1nnc(-c2cccc(C#N)c2)n1C | -2.9% (inactive)
COc1ccc(C2=Nn3c(nnc3-c3ccccc3)SC2)cc1OC | 0.4% (inactive)
Cc1nnc2sc(-c3cccc(NC(=O)c4cccnc4)c3)nn12 | -1% (inactive)
O=C(Nc1ccc(N2CCN(c3ccc(O)cc3)CC2)cc1)Oc1ccccc1 | 65.7% (active)
CCn1c(C(=O)NCc2ccccn2)cc2sccc21 | -5.6% (inactive)
Cc1cc(C)c2c(c1)cc(C)c1nnc(SCC(=O)Nc3cc(C)on3)n12 | 22.6% (inactive)
COc1cc(C(=O)Nc2cccc(-c3nc4cc(C)ccc4o3)c2)cc(OC)c1OC | 43.8% (inactive)
COc1ccccc1-c1cc(C(F)(F)F)nc(S(=O)(=O)CCCC(=O)Nc2cc(C)on2)n1 | 27.3% (inactive)
O=C(CCCn1c(=S)[nH]c2ccccc2c1=O)NCc1ccco1 | -11% (inactive)
O=S1(=O)C=C(Sc2nnc(-c3ccccc3)o2)c2ccccc21 | 26.2% (inactive)
CCCCn1c(SCN2C(=O)c3ccccc3C2=O)nc2cc(S(N)(=O)=O)ccc21 | -14.9% (inactive)
c1ccc(-c2nc(NCC3CCCO3)c3ccccc3n2)nc1 (stereo unspecified) | 9.5% (inactive)
N=c1c(S(=O)(=O)c2ccccc2)cc2c(=O)n3ccccc3nc2n1Cc1ccco1 | 4.6% (inactive)
Cc1nonc1NC(=O)CSc1nc2cc(Cl)ccc2c2c1CCCC2 | 36.2% (inactive)
CC(=O)C1=C(C)NC(SCC(=O)c2ccc(Cl)c(Cl)c2)=C(C#N)C1c1ccco1 (stereo unspecified) | 77.4% (active)
CCOc1ccccc1N1CCN(c2nc3ccccc3nc2C(C#N)C(=O)OC(C)C)CC1 (stereo unspecified) | -18.6% (inactive)
Cc1cc(C)c2ccc(N)nc2c1O | 121% (active)

Structure (SMILES) | cytotoxicity
COc1ccc2c(c1)c(=O)cc(C)n2CC(=O)NCc1ccco1 | 6.1% (inactive)
Cn1c(=O)[nH]c(=O)c2c1nc(CN1CCN(c3cccc(Cl)c3)CC1)n2Cc1ccccc1Cl | 2.2% (inactive)
COc1cccc(C2=CC(c3ccc(N(C)C)cc3)n3nnnc3N2)c1 (stereo unspecified) | -3.6% (inactive)
CCOC(=O)c1ccc(NC(=O)c2nn(CC)cc2Br)cc1 | 0.8% (inactive)
O=C(CCC1CCCC1)Nc1ccon1 | -5.5% (inactive)
COc1cccc(NC(=O)Cn2nnc(-c3ccccc3N)n2)c1 | 6.3% (inactive)
CCOC(=O)c1[nH]nc(C(=O)c2ccc(Br)cc2)c1O | 5.4% (inactive)
O=C(Nc1nccs1)C1CCN(S(=O)(=O)c2cccnc2)CC1 | -8.7% (inactive)
O=C(CN(C(=O)Cn1nnc(-c2cccs2)n1)c1cnc2ccccc2c1)NCC1CCCO1 (stereo unspecified) | -3.6% (inactive)
COc1ccccc1-c1noc(-c2ccccc2C(=O)N2CCOCC2)n1 | -11.4% (inactive)
O=C1CSC(=S)N1c1cccnc1 | -10.8% (inactive)
O=C(c1cc2ccccn2n1)N1CCCC1 | 8% (inactive)
O=C(Nc1ccc(N2CCN(Cc3ccccc3Cl)CC2)cc1)c1cccnc1 | 16.7% (inactive)
COc1ccc(NC(=O)C(c2ccccc2)N(C)C(=O)c2cnccn2)cc1 (stereo unspecified) | -2.6% (inactive)
CCc1ccc(-c2cn3nc(C)c(C)nc3n2)cc1 | -7.6% (inactive)
CCC(C)(C)n1nnnc1C(c1cc2ccc(OC)cc2[nH]c1=O)N1CCc2ccccc2C1 (stereo unspecified) | 35% (inactive)
CCOC(=O)/C=C1\SCC(=O)N1Cc1nnc(-c2ccccc2Br)o1 | -23.5% (inactive)
OC(CNCc1ccco1)Cn1c2ccccc2c2ccccc21 (stereo unspecified) | 40.9% (inactive)
Oc1c(CN2CCc3ccccc3C2)cc(Cl)c2cccnc12 | -1.6% (inactive)
C=CCn1c(N)c(C(=O)OC(C)CC)c2nc3ccccc3nc21 (stereo unspecified) | 24.5% (inactive)
CCCCc1n[nH]c2c1C(=O)CC(C)(C)C2 | 1.2% (inactive)
COc1ccccc1-n1c(SC)nc(O)cc1=O | 6.5% (inactive)
CCOc1ccc(N2CC(=O)SC2=S)cc1 | -11.8% (inactive)
CCOC(=O)C1=C(C)NC(SCC(=O)Nc2cc(C)on2)=C(C#N)C1c1cccs1 (stereo unspecified) | 32.3% (inactive)
COc1ccc(-c2cc(C(F)(F)F)nc(SCC(=O)N3CC(C)OC(C)C3)n2)cc1OC (stereo unspecified) | -1.3% (inactive)
O=C1CC(SCc2nc3ccccc3[nH]2)C(=O)N1c1cccc(F)c1 (stereo unspecified) | -0.8% (inactive)

Structure (SMILES) | cytotoxicity
COc1ccccc1-c1nnc2sc(-c3cc4ccccc4o3)nn12 | 61.8% (active)
COc1ccc(C2CCCN2C(=O)Nc2ccc(F)cc2)cc1OC (stereo unspecified) | -15.2% (inactive)
COc1ccccc1C(=O)Oc1cc(N)n(S(=O)(=O)c2ccc(C)cc2)n1 | -5.5% (inactive)
COc1ccc(Cl)cc1NC(=O)CN1CCC(n2nnc3cc(F)ccc32)CC1 | 5.7% (inactive)
COc1ccc(-c2nnc3sc(-c4c(OC)cccc4OC)nn23)cc1 | 10.6% (inactive)
Cn1c(SC2=CS(=O)(=O)c3ccccc32)nc2ccccc21 | 86.7% (active)
COc1ccc(OC)c2[nH]c(=O)c(CCNC(=O)CC(C)C)cc12 | -6.6% (inactive)
CCOc1ccc(C2=Nn3c(nnc3-c3ccc(OC)cc3)SC2)cc1 | 40.7% (inactive)
Nc1nonc1C(=O)NCCN=Cc1cc(Cc2ccccc2)cc(Br)c1O | 82.8% (active)
Cc1nc2cc(CO)ccc2s1 | 1.8% (inactive)
COc1cc(-c2csc(C)n2)ccc1O | -3.1% (inactive)
O=C1OCC2=C1C(c1ccc3c(c1)OCO3)Sc1ccccc1N2 (stereo unspecified) | -14.4% (inactive)
COCc1cc(=O)[nH]c(Nc2nc3ccc(C)cc3o2)n1 | 50.7% (active)
COc1ccc(N2CCN(C(=O)CN3C(=O)C4CC=CCC4C3=O)CC2)cc1 (stereo unspecified) | 0.2% (inactive)
COc1cccc(-c2cc(C(=O)N3CCN(c4ncccn4)CC3)c3ccccc3n2)c1 | 15.2% (inactive)
O=C(c1ccc(Cl)cc1)c1ccc(OCC(O)CN2CCOCC2)cc1 (stereo unspecified) | 2.3% (inactive)
O=c1oc(-c2cc3ccccc3o2)nc2sc3c(c12)CCCC3 | 57.9% (active)
COc1ccc(Oc2c(-c3ccc(O)cc3O)n[nH]c2C)cc1 | 27.1% (inactive)
CC1CCCN(C(=O)c2ccc3nc[nH]c3c2)C1 (stereo unspecified) | -23.2% (inactive)
Cc1noc(C(=O)Nc2c(C)nn(Cc3ccccc3)c2C)c1Cl | -3.9% (inactive)
Cc1cc(N2CCN(C(c3ccccc3)c3ccc(Cl)cc3)CC2)n2ncnc2n1 (stereo unspecified) | 8.1% (inactive)
Cc1onc(-c2ccccc2Cl)c1C(=O)NCc1ccc(S(N)(=O)=O)cc1 | -0.7% (inactive)
Cc1ccc(-c2nnn(CC(=O)N(c3ccccc3)C(C(=O)NC3CCCC3)c3ccco3)n2)o1 (stereo unspecified) | -7.9% (inactive)
C=CCn1c(Cc2csc(N)n2)nnc1SCc1ccc(C(=O)OC)cc1 | -10.3% (inactive)
O=C1CC(c2ccco2)CC(O)=C1C=Nc1cc(Cl)ccc1O (stereo unspecified) | 75.8% (active)
CCOc1ccc(-c2nnn(CC(=O)Nc3cc(OC)ccc3OC)n2)cc1OCC | 70.6% (active)

Structure (SMILES) | cytotoxicity
Cc1ccc(/C(C#N)=C\c2cn(C)c3ccccc23)cc1 | 35.2% (inactive)
O=C(CNS(=O)(=O)c1cccs1)N1CCCC1 | -3.8% (inactive)
CCOc1cc(N2CCOCC2)c(OCC)cc1NC1=NCCCCC1 | -3.3% (inactive)
COC(=O)c1ccc(/C(O)=C(\C#N)c2nc3ccccc3s2)cc1 | 52.1% (active)
Cn1c(=O)[nH]c(=O)c2c1nc(CN1CCN(c3cccc(Cl)c3)CC1)n2CCCc1ccccc1 | 6% (inactive)
CC(C)Cn1c(Br)nc2c1c(=O)n(CCC#N)c(=O)n2C | -5.5% (inactive)
Cc1ccccc1Cn1c(=O)n(CCCC(=O)NCc2ccco2)c(=O)c2ccccc21 | -20.6% (inactive)
CC1CCc2nc(NC(=O)Cc3cccs3)sc2C1 (stereo unspecified) | -16% (inactive)
Cc1cc(NCCN2CCOCC2)n2c(nc3ccccc32)c1C#N | 11.6% (inactive)
O=C(CN(Cc1ccco1)S(=O)(=O)c1cccs1)Nc1ccccc1C(F)(F)F | -23.6% (inactive)
Cc1cc(NC(=O)c2cnn3c(C(F)F)cc(C4CC4)nc23)no1 | 20.6% (inactive)
Clc1ccc(-c2nc(NCCN3CCOCC3)c3ccccc3n2)cc1 | 40.9% (inactive)
NC1=NC2(CCCCC2)n2c(nc3ccccc32)N1 | 19% (inactive)
CCOC(=O)CSc1nc2ccsc2c(=O)n1C1CCN(C(=O)OCC)CC1 | 8% (inactive)
Cn1c(CNc2ccc(Cl)cc2)nc2ccccc21 | -9.8% (inactive)
CC1(C)Nc2ccc(O)cc2-c2c1ssc2=S | 87.7% (active)
O=C(Nc1ccc2c(c1)oc1ccccc12)c1ccncc1 | 7.8% (inactive)
O=C(CN1CCCC1)N1c2ccccc2Sc2ccccc21 | -4.5% (inactive)
COC(=O)C1=CN(CC2CCCO2)C=C(C(=O)OC)C1c1cc(OC)c(OC)c(OC)c1 (stereo unspecified) | 9.3% (inactive)
C/C=C/Cn1c(N(C)Cc2ccccc2)nc2c1c(=O)[nH]c(=O)n2C | 5.8% (inactive)
Cc1ccc(CNC(=O)CCS(=O)(=O)c2cccc3nonc23)cc1 | -9.3% (inactive)
O=C(NC1CCCCC1)c1ccc(Cn2cc(Br)cn2)o1 | -12.9% (inactive)
COCCCNC(=O)CS(=O)(=O)Cc1nc(-c2cccc(OC)c2)oc1C | -6.5% (inactive)
